Experimental data as given in the OligoGym collection.

Biological target: NUP54
Experiment: pooled miR-30 sensor sort-seq; sequence = guide strand
Settings: shRNA
Also: reference of the scale not given here.

TAAACCAGTACTAGTTCCCGTT was tested. Which sensor-assay potency score (higher = more potent) did it give?
The sensor-assay potency score (higher = more potent) was -0.284.

ATAAATAACAACTTCTGTCTGA was tested. Which sensor-assay potency score (higher = more potent) did it give?
Its sensor-assay potency score (higher = more potent) is 1.09.

For TAATGTAGTTTGCTGCTGCTGC, which sensor-assay potency score (higher = more potent) is on record?
Its sensor-assay potency score (higher = more potent) is 0.262.

For TATATCTTCTAGATCGTCTTTA, which sensor-assay potency score (higher = more potent) is on record?
Its sensor-assay potency score (higher = more potent) is 0.519.

TTATATCTTCTAGATCGTCTTT was tested. Which sensor-assay potency score (higher = more potent) did it give?
Its sensor-assay potency score (higher = more potent) is -0.236.

How did the sensor-assay potency score (higher = more potent) turn out when TAACAGATCTGCATCTATGTAA was run?
The sensor-assay potency score (higher = more potent) was 0.386.

With TTCTAGATCGTCTTTAATGATG as the sequence, how does the sensor-assay potency score (higher = more potent) read?
The sensor-assay potency score (higher = more potent) was -1.29.

Which sensor-assay potency score (higher = more potent) does the source give for TACAGATGTAGTTTGATTCTTT here?
The sensor-assay potency score (higher = more potent) was 0.197.

How did the sensor-assay potency score (higher = more potent) turn out when TTGTTGTTTCAAATGCTGCTTG was run?
The sensor-assay potency score (higher = more potent) was 0.0156.

How did the sensor-assay potency score (higher = more potent) turn out when TACATTTACAGTAAGGGTCTGG was run?
Its sensor-assay potency score (higher = more potent) is 0.14.

TAAATAACAACTTCTGTCTGAT was tested. Which sensor-assay potency score (higher = more potent) did it give?
The sensor-assay potency score (higher = more potent) was 0.552.

Biological target: NUTF2
Experiment: as above
Settings: shRNA

Which sensor-assay potency score (higher = more potent) does the source give for TTTTGCATTACTTAAGTCTTTC here?
Its sensor-assay potency score (higher = more potent) is -0.669.

TTCTCCTTCACTTCTTTGGGTT was tested. Which sensor-assay potency score (higher = more potent) did it give?
Its sensor-assay potency score (higher = more potent) is -0.477.

With TAGTAATGTTGAATGAAGCTGG as the sequence, how does the sensor-assay potency score (higher = more potent) read?
Its sensor-assay potency score (higher = more potent) is 0.656.

With TTCTTTAATAGGAACATCTGGT as the sequence, how does the sensor-assay potency score (higher = more potent) read?
The sensor-assay potency score (higher = more potent) was -0.647.

With TTTAATAGGAACATCTGGTGGA as the sequence, how does the sensor-assay potency score (higher = more potent) read?
The sensor-assay potency score (higher = more potent) was 0.705.

For TGCAACTAGTCTAGCATCCAAA, which sensor-assay potency score (higher = more potent) is on record?
The sensor-assay potency score (higher = more potent) was -1.42.

How did the sensor-assay potency score (higher = more potent) turn out when TACTAGAGCAACTTGTCAGTAG was run?
Its sensor-assay potency score (higher = more potent) is 0.355.

Which sensor-assay potency score (higher = more potent) does the source give for TATCATTATCAAATAACTGGTA here?
Its sensor-assay potency score (higher = more potent) is 0.126.

TACAACACAAACTTCTCCCGTC was tested. Which sensor-assay potency score (higher = more potent) did it give?
Its sensor-assay potency score (higher = more potent) is 0.549.

For TTAATAGGAACATCTGGTGGAA, which sensor-assay potency score (higher = more potent) is on record?
The sensor-assay potency score (higher = more potent) was -0.0861.

TAATAGGAACATCTGGTGGAAC was tested. Which sensor-assay potency score (higher = more potent) did it give?
Its sensor-assay potency score (higher = more potent) is -1.27.

Biological target: NXF3
Experiment: as above
Settings: shRNA

With TTACAGGTTGGTAACCTCTTGT as the sequence, how does the sensor-assay potency score (higher = more potent) read?
Its sensor-assay potency score (higher = more potent) is 0.125.

For TTGAACAACTTGATCAGTGTGA, which sensor-assay potency score (higher = more potent) is on record?
Its sensor-assay potency score (higher = more potent) is 0.976.

Which sensor-assay potency score (higher = more potent) does the source give for TTCTTCAACATCTCAGATCCAA here?
The sensor-assay potency score (higher = more potent) was 0.0512.

TTGACAAAGATTGATATCTTTT was tested. Which sensor-assay potency score (higher = more potent) did it give?
The sensor-assay potency score (higher = more potent) was -1.25.

For TTCATAGTGAAACTCAACTGGG, which sensor-assay potency score (higher = more potent) is on record?
Its sensor-assay potency score (higher = more potent) is -0.55.

How did the sensor-assay potency score (higher = more potent) turn out when TTTTCTGACTTCAGCTCCCTGT was run?
Its sensor-assay potency score (higher = more potent) is -0.506.

With AATCTTGCCACTGACATTCTTC as the sequence, how does the sensor-assay potency score (higher = more potent) read?
The sensor-assay potency score (higher = more potent) was -0.451.

How did the sensor-assay potency score (higher = more potent) turn out when TTATCTGCTCCACCTTTTCTGA was run?
Its sensor-assay potency score (higher = more potent) is -1.35.

Which sensor-assay potency score (higher = more potent) does the source give for TAATTTGGGGAACAATTCCAGG here?
The sensor-assay potency score (higher = more potent) was -1.33.

TGCATCTCCATCTTGCTGCTGA was tested. Which sensor-assay potency score (higher = more potent) did it give?
Its sensor-assay potency score (higher = more potent) is -0.136.

How did the sensor-assay potency score (higher = more potent) turn out when TTGCTCTTCTTTGAACAACTTG was run?
The sensor-assay potency score (higher = more potent) was -0.818.

With TGCTCTTCTTTGAACAACTTGA as the sequence, how does the sensor-assay potency score (higher = more potent) read?
The sensor-assay potency score (higher = more potent) was -0.684.

Biological target: NXF5
Experiment: as above
Settings: shRNA

With TTCGTGGACATTTTGTGTGCTT as the sequence, how does the sensor-assay potency score (higher = more potent) read?
Its sensor-assay potency score (higher = more potent) is -0.318.

Which sensor-assay potency score (higher = more potent) does the source give for TACAGTTTGTTGTTGCACAAGT here?
Its sensor-assay potency score (higher = more potent) is -0.398.

How did the sensor-assay potency score (higher = more potent) turn out when TTTCTTTCAGTGATCTTCAGGG was run?
Its sensor-assay potency score (higher = more potent) is 0.16.

For TCTTTCAGTGATCTTCAGGGTG, which sensor-assay potency score (higher = more potent) is on record?
The sensor-assay potency score (higher = more potent) was -0.168.

Which sensor-assay potency score (higher = more potent) does the source give for TTTTGTGTGCTTTAGCAGCTTC here?
The sensor-assay potency score (higher = more potent) was 0.239.

ATTTCTTTCAGTGATCTTCAGG was tested. Which sensor-assay potency score (higher = more potent) did it give?
Its sensor-assay potency score (higher = more potent) is -1.08.
